Experimental data from PubChem BioAssay (NCATS).
Records with an inconclusive call do not appear. Activity calls are given as the source filed them. Unless noted, the call rests on the fitted dose curve; in most records, active means well fitted curve in the direction sought with a large enough effect; inconclusive means small, poorly fitted or top-dose-only effect, or another doubt; inactive means no such curve, though single readings can be large; an effect the other way counts as inactive or inconclusive.

Columns and labels:
[1] = target: Lysosomal acid glucosylceramidase (Homo sapiens) (UniProt P04062); assay: Glucocerebrosidase-p2 (AID 348; in the data active means potency below about 10 µM; further: potency means the concentration at half of the fitted maximal effect); conditions: purified GBA, blue fluorogenic substrate, 40 min
Chain of Lysosomal acid glucosylceramidase (Homo sapiens) (P04062 whole entry, looked up): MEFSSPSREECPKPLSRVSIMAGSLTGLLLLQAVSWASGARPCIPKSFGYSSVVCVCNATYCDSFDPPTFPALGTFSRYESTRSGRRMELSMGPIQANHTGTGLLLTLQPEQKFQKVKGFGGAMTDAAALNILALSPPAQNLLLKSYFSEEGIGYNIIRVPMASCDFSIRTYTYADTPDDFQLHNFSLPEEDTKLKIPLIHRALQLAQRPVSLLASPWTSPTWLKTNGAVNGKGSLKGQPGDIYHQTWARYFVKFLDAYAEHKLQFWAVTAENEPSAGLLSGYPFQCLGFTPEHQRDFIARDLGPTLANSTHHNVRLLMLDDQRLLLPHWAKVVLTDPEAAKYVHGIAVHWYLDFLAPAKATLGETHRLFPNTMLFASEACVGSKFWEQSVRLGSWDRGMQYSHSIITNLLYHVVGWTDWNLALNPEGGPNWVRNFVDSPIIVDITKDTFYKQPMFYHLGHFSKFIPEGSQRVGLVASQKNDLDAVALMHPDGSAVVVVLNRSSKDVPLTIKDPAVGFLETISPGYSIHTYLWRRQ
Method in brief: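 Compounds titrated from 0.6 nM upwards against 0.2 nM enzyme in pH 5.9 citric acid/KH2PO4, taurocholate, tween-20; blue fluorogenic substrate 80 uM, 40 min room temperature, stopped and read Ex 365/Em 440 for AC50.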

[2] = AP1 Signaling Pathway (AID 357; active means well fitted curve in either direction with a large enough effect, not every such curve was filed as active;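 further: ME-180 reporter cells stimulated with EGF at its EC50 level; on the % scale 0 is the no-effect control and ±100 the full control effect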); conditions: ME-180 AP-1-bla reporter, EGF-induced, beta-lactamase ratio, 5 h; at 7.69 µM (top of the series) unless noted
Method in brief: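 First, ME-180 AP-1-bla cells were cultured overnight at 37 °C in low-serum Opti-MEM. Next, titrated compounds with EC50 EGF were incubated 5 hours. Finally, CCF4 was added for 2.5 hours and the 460/530 nm ratio recorded.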

[3] = target: Cytochrome P450 1A2 (Homo sapiens) (UniProt P05177); assay: p450-cyp1a2 (AID 410; calls by dose curve;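 further: -100% = full effect of reference inhibitor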); conditions: recombinant CYP1A2, luciferin-ME demethylation, luminescence; series mostly up to 11.4 µM
Chain of Cytochrome P450 1A2 (Homo sapiens) (P05177 whole entry, looked up): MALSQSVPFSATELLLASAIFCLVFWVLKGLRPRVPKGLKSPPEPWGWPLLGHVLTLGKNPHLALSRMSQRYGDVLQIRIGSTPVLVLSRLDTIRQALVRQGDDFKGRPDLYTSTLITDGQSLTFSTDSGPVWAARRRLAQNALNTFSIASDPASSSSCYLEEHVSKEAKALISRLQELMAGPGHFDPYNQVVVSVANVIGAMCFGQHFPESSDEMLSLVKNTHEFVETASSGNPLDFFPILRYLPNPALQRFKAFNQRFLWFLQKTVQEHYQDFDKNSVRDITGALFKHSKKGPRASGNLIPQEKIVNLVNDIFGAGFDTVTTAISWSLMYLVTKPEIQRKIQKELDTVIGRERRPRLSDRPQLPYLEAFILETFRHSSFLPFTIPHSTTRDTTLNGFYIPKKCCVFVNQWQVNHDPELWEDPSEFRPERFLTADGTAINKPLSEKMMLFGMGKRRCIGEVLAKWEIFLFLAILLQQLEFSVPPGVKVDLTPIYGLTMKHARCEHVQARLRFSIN
Method in brief: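 Luminescent readout of luciferin formed from Luciferin-ME by human CYP1A2; data normalized against complete inhibition by 57 uM furafylline. Enzyme 20nM, substrate 100uM at Km, 100mM KPO4 buffer, 60 min reaction at room temperature.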

[4] = Stat Signaling Pathway (AID 446; active means well fitted curve in either direction with a large enough effect, not every such curve was filed as active;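 further: ME-180 cervical cancer cells given 40 pM IL-6 alongside compound; SIE-controlled beta-lactamase reporter measured as 460/530 nm FRET emission ratio; on the % scale 0 is the no-effect control and ±100 the full control effect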); conditions: ME-180 SIE beta-lactamase reporter, IL-6 stimulated, 5 h; at 7.69 µM (top of the series) unless noted
Method in brief: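 ME-180 cells carrying a SIE-driven beta-lactamase reporter are stimulated with 40 pM IL-6 for 5 h at 37C in the presence of compound. The 460/530 nm FRET substrate ratio is read after 2.5 h at RT. Data are normalised to 300 pM IL-6 and to 125 nM JAK inhibitor controls.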

[5] = target: Glucocorticoid receptor (Homo sapiens) (UniProt P04150); assay: GR-GFP Redistribution (AID 450;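 active means compounds whose dose series gives a full or clear partial fitted curve of increased nuclear translocation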; further: potency means the concentration at half of the fitted maximal effect); conditions: U2OS GR-GFP nuclear translocation, laser cytometry, 2 h
Chain of Glucocorticoid receptor (Homo sapiens) (P04150 whole entry, looked up, the tested form may be a part): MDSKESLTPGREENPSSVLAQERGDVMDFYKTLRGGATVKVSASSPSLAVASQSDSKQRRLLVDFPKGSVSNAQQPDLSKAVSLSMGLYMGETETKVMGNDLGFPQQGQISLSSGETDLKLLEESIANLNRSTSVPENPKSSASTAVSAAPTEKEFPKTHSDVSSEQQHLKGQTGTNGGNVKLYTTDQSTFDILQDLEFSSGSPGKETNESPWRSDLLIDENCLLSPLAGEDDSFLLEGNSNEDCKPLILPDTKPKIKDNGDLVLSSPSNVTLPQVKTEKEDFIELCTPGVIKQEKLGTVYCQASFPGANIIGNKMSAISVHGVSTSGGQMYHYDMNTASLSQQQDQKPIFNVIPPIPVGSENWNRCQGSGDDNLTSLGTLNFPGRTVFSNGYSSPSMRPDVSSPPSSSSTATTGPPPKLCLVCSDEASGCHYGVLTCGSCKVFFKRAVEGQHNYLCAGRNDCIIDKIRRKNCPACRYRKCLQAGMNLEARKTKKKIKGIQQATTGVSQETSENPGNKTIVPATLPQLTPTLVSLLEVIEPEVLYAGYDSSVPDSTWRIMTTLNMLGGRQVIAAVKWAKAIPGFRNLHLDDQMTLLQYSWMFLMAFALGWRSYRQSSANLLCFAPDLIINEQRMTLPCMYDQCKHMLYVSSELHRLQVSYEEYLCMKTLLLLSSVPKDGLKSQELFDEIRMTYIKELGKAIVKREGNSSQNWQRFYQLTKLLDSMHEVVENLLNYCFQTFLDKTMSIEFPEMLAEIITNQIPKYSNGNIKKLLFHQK

[6] = target: Glucocorticoid receptor (Homo sapiens) (UniProt P04150); assay: GR-EFC Redistribution (AID 451; calls by dose curve; further: potency means the concentration at half of the fitted maximal effect); conditions: CHO-K1 GR-EFC translocation, beta-gal luminescence, 2 h
Method in brief: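 CHO-K1 cells stably expressing nuclear-localized β-gal enzyme acceptor and GR fused C-terminally to the enzyme donor fragment; ligand-driven nuclear translocation restores β-gal by complementation. Compounds titrated up to 46 uM final, 2 h at 37 °C; luminescence read.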

[7] = target: Mitogen-activated protein kinase 10 (Mus musculus) (UniProt Q61831); assay: JNK3 AlphaScreen Assay (AID 530; active means well fitted curve in either direction with a large enough effect, not every such curve was filed as active;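 further: kinase came from lysate of stimulated human HepG2 cells; signal reports phosphorylation of biotinylated GST-cJun 1-79 at Ser73 with 10 µM ATP; on the % scale 0 is the no-effect control and ±100 the full control effect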); conditions: JNK3 lysate, c-Jun phosphorylation; series mostly up to 57.1 µM
Method in brief: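 Inhibitors reduce antibody binding to phosphorylated biotin-cJun, lowering AlphaScreen luminescence. Lysates from HepG2 cells pre-activated by IL-1beta plus TNF-alpha supplied JNK3; compounds were titrated.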

[8] = target: 3',5'-cyclic-AMP phosphodiesterase 4B (Homo sapiens) (UniProt Q07343); assay: qHTS Assay for Inhibitors of PDE-IV (AID 607; active means well fitted activation curve with a large enough effect in the main read-out, with a control signal flat, not every such curve was filed as active; further: % of control where 0% means no effect); conditions: HEK293 ACTOne CNG channel cells, membrane potential fluorescence; series mostly up to 22.9 µM
Chain of 3',5'-cyclic-AMP phosphodiesterase 4B (Homo sapiens) (Q07343 whole entry, looked up): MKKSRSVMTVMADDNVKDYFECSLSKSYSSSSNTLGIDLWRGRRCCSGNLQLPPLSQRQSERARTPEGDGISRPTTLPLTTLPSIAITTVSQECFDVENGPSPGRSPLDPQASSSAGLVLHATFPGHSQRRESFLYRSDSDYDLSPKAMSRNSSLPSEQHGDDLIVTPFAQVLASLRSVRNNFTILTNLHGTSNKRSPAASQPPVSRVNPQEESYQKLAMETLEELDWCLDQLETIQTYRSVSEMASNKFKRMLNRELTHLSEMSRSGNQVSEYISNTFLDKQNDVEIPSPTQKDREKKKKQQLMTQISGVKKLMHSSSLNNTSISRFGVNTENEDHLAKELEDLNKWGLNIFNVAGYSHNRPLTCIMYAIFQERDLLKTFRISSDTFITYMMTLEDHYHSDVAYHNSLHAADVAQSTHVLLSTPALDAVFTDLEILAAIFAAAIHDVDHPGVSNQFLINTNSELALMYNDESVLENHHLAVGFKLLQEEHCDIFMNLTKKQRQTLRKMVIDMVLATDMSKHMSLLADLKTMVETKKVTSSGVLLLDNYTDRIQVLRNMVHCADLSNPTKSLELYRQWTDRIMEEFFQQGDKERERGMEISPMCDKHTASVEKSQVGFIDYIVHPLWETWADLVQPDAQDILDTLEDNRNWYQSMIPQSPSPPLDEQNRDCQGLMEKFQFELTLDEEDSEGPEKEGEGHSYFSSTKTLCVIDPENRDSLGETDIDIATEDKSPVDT
Method in brief: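 HEK293 ACTOne cells with CNG channel (1000/well), endogenous PDE4; membrane potential dye, compounds up to 22.9 uM final. Fluorescence Ex 535/Em 590; RO 20-1724 (100 uM final) as reference.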

[9] = target: ATP-dependent 6-phosphofructokinase (Trypanosoma brucei brucei) (UniProt O15648); assay: qHTS Assay to Find Inhibitors of T. brucei phosphofructokinase: hit validation (AID 492961);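 further: luminescence reports ADP formed as PFK phosphorylates fructose-6-phosphate with ATP; on the % scale 0 is the no-effect control and ±100 the full control effect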; conditions: T. brucei PFK, ADP-Glo luminescence; series mostly up to 51.4 µM
Chain of ATP-dependent 6-phosphofructokinase (Trypanosoma brucei brucei) (O15648 whole entry, looked up): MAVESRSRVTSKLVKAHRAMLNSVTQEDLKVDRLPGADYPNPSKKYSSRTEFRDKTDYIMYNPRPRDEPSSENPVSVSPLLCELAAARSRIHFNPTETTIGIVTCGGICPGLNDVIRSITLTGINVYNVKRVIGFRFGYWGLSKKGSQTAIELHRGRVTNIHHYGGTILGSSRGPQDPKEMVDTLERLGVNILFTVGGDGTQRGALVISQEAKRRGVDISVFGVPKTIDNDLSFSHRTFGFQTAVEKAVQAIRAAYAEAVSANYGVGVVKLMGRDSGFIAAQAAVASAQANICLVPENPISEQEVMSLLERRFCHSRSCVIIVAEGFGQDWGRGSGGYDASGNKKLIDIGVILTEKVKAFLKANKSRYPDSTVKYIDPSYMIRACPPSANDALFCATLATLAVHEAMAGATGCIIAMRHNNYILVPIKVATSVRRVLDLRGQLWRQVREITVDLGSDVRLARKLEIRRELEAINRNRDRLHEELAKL
Method in brief: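 Percent activity derived from corrected luminescence, normalized between 0x and 1x enzyme controls, then fitted to concentration-response curves. Conditions: 1.25 nM PFK, 0.1 mM ATP, 0.5 mM F6P, 45 min RT.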

[10] = target: Ubiquitin carboxyl-terminal hydrolase 1 (Homo sapiens) (UniProt O94782); assay: Inhibitors of USP1/UAF1: Pilot qHTS (AID 504865); conditions: purified USP1/UAF1, Ub-rhodamine cleavage fluorescence; series mostly up to 114 µM;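 further: rhodamine fluorescence freed from ubiquitin-rhodamine substrate followed over time; top concentration of the series differs between compounds; on the % scale 0 is the no-effect control and ±100 the full control effect; nearly all actives have a fitted effect of over 35% in size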
Chain of Ubiquitin carboxyl-terminal hydrolase 1 (Homo sapiens) (O94782 whole entry, looked up): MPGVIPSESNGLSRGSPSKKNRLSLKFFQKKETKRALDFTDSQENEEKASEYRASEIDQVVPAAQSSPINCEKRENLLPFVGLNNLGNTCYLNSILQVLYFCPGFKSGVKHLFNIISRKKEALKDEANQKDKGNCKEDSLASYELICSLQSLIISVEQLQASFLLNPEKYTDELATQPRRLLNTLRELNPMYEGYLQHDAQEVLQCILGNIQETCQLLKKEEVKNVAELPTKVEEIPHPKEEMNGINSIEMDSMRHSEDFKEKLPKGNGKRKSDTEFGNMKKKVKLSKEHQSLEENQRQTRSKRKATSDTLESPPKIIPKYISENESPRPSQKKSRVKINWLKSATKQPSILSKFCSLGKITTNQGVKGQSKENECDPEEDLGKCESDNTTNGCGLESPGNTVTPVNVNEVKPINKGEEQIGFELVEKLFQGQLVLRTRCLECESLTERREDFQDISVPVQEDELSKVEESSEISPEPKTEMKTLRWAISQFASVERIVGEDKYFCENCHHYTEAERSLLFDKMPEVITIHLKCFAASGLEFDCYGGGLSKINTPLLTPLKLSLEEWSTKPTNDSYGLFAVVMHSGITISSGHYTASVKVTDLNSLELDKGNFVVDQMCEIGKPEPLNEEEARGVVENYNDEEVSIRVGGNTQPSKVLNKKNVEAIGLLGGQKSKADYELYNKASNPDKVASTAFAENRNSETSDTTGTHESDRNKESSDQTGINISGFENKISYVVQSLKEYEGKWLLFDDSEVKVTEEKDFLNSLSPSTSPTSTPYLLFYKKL
Method in brief: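 Deubiquitinase activity followed as kinetic rhodamine fluorescence release from 150 nM Ub-Rho. 1 nM USP1/UAF1 with compound, after 15 min room-temperature preincubation, in HEPES pH 7.8 buffer containing TCEP, EDTA, BSA and Tween-20.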

[11] = target: Luciferin 4-monooxygenase (Photinus pyralis) (UniProt P08659); assay: Biochemical firefly luciferase enzyme assay for NPC (AID 624030);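 further: purified P. pyralis luciferase at 10 nM with luciferin and ATP substrate; 0% = DMSO and -100% = full luciferase inhibition by PTC124 control; nearly all actives have a fitted effect of over 70% in size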; conditions: purified P. pyralis luciferase, luminescence, 5 min; series mostly up to 58.6 µM
Chain of Luciferin 4-monooxygenase (Photinus pyralis) (P08659 whole entry, looked up): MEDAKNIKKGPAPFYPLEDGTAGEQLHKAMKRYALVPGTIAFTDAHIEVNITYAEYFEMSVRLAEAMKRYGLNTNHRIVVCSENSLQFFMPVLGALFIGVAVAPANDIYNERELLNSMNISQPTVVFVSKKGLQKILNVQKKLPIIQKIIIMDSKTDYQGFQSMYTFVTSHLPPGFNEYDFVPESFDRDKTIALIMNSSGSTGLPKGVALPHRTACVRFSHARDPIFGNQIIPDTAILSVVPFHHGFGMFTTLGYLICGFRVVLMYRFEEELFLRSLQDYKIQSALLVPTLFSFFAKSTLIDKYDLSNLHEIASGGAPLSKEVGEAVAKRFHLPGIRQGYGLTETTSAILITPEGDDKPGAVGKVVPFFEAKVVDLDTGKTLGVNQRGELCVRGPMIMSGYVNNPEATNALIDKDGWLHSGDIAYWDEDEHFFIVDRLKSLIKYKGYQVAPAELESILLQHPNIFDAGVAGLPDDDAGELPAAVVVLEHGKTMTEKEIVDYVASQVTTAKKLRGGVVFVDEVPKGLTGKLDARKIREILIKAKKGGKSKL
Method in brief: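 Counter-screen for direct inhibition of the luciferase enzyme by approved-drug library compounds, run at 10 nM enzyme in 50 mM Tris acetate (final). Luminescence was read within 5 min of enzyme-buffer addition and normalized to PTC124 versus DMSO (0%).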

[12] = S16 Schwann cell viability assay (CellTiter-Glo assay) (AID 624031); conditions: S16 rat Schwann cells viability, 24 h; series mostly up to 57.5 µM;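 further: cellular ATP luminescence as a viability measure; plate controls were DMSO-treated cells for no effect and cell-free wells for full effect; nearly all actives have a fitted effect of over 70% in size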
Method in brief: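 Native S16 rat Schwann cells, 500-750 cells/well in DMEM with 10% FBS, dosed with compound after overnight culture and incubated 24h at 37 degree Celsius/5% CO2. Viability by CellTiter-Glo luminescence; % activity normalized to no-cell wells and DMSO-treated cells.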

[13] = S16 Schwann cell PMP22 intronic element firefly luciferase assay (AID 624032); conditions: S16 rat Schwann cells, PMP22 element FLuc, 24 h; series mostly up to 57.5 µM;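 further: plate controls were DMSO for no effect and PTC124 positive control mean for full effect; nearly all actives have a fitted effect of over 30% in size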
Method in brief: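 Rat S16 Schwann cells stably carrying a PMP22 intronic element-driven Fluc reporter were seeded overnight, then exposed to compounds for 24 h at 37 °C. Luminescence was normalized to PTC124 (positive control) and DMSO (0% activity).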

[14] = S16 Schwann cell PMP22 intronic element beta-lactamase assay (AID 624044; calls by dose curve;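 further: 0% = DMSO and -100% = potassium clavulanate positive control; nearly all actives have a fitted effect of over 15% in size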); conditions: S16 rat Schwann cells, PMP22 element beta-lactamase FRET, 24 h; series mostly up to 38.3 µM
Method in brief: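 Rat S16 Schwann cells with beta-Lac driven by a PMP22 intronic element, compound-treated 24 h at 37 °C. LiveBLAzer FRET B/G read: 460 nm normalized to potassium clavulanate vs DMSO; 535 nm FRET as viability; concentration-effect curves classified.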

[15] = test system: 7G8; assay: qHTS profiling for inhibitors of Plasmodium falciparum proliferation (AID 504749);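 further: 0% = DMSO vehicle and full inhibition = artemisinin control; nearly all actives have a fitted effect of over 60% in size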; conditions: P. falciparum in erythrocytes, SYBR Green DNA, 72 h; series mostly up to 28.7 µM
Method in brief: (§1)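 Parasite proliferation within erythrocytes, 72 h exposure. Endpoint: SYBR Green I fluorescence after overnight lysis at room temperature. Controls: 0.29 uM artemisinin, DMSO.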

[16] = test system: AA1029; assay: as above; conditions: P. falciparum in erythrocytes, SYBR Green DNA, 72 h; series mostly up to 28.7 µM
Method in brief: as §1

[17] = test system: AS120; assay: as above; conditions: P. falciparum in erythrocytes, SYBR Green DNA, 72 h; series mostly up to 28.7 µM
Method in brief: as §1

[18] = test system: ATS189; assay: as above; conditions: P. falciparum in erythrocytes, SYBR Green DNA, 72 h; series mostly up to 28.7 µM
Method in brief: as §1

[19] = test system: C2A; assay: as above; conditions: P. falciparum in erythrocytes, SYBR Green DNA, 72 h; series mostly up to 28.7 µM
Method in brief: as §1

[20] = test system: CP185; assay: as above; conditions: P. falciparum in erythrocytes, SYBR Green DNA, 72 h; series mostly up to 28.7 µM
Method in brief: as §1

[21] = test system: CP191; assay: as above; conditions: P. falciparum in erythrocytes, SYBR Green DNA, 72 h; series mostly up to 28.7 µM
Method in brief: as §1

[22] = test system: CP192; assay: as above; conditions: P. falciparum in erythrocytes, SYBR Green DNA, 72 h; series mostly up to 28.7 µM
Method in brief: as §1

[23] = test system: CP194; assay: as above; conditions: P. falciparum in erythrocytes, SYBR Green DNA, 72 h; series mostly up to 28.7 µM
Method in brief: as §1

[24] = test system: CP201; assay: as above; conditions: P. falciparum in erythrocytes, SYBR Green DNA, 72 h; series mostly up to 28.7 µM
Method in brief: as §1

[25] = test system: CP203; assay: as above; conditions: P. falciparum in erythrocytes, SYBR Green DNA, 72 h; series mostly up to 28.7 µM
Method in brief: as §1

[26] = test system: CP211; assay: as above; conditions: P. falciparum in erythrocytes, SYBR Green DNA, 72 h; series mostly up to 28.7 µM
Method in brief: as §1

[27] = test system: CP217; assay: as above; conditions: P. falciparum in erythrocytes, SYBR Green DNA, 72 h; series mostly up to 28.7 µM
Method in brief: as §1

[28] = test system: CP237; assay: as above; conditions: P. falciparum in erythrocytes, SYBR Green DNA, 72 h; series mostly up to 28.7 µM
Method in brief: as §1

[29] = test system: CP238; assay: as above; conditions: P. falciparum in erythrocytes, SYBR Green DNA, 72 h; series mostly up to 28.7 µM
Method in brief: as §1

[30] = test system: CP247; assay: as above; conditions: P. falciparum in erythrocytes, SYBR Green DNA, 72 h; series mostly up to 28.7 µM
Method in brief: as §1

[31] = test system: CP250; assay: as above; conditions: P. falciparum in erythrocytes, SYBR Green DNA, 72 h; series mostly up to 28.7 µM
Method in brief: as §1

[32] = test system: CP252; assay: as above; conditions: P. falciparum in erythrocytes, SYBR Green DNA, 72 h; series mostly up to 28.7 µM
Method in brief: as §1

[33] = test system: CP256; assay: as above; conditions: P. falciparum in erythrocytes, SYBR Green DNA, 72 h; series mostly up to 28.7 µM
Method in brief: as §1

C[N+]1(C)C2CC[C@H]1CC(OC(=O)[C@@H](CO)c1ccccc1)C2 (stereo partly drawn)
inactive: Potency [1] > 11.4 µM | activity change, negative = inhibition [2] 4% | Potency [3] | activity, negative = inhibition [4] 7.35% | Potency [5] > 46 µM | Potency [6] > 9.22 µM | activity change, negative = inhibition [7] 2.63% [at 11.4 µM] | outcome [8] | outcome [9] | Potency [10] | outcome [11] | outcome [12] | outcome [13] | outcome [14] | Potency [15] | Potency [16] | Potency [17] | Potency [18] | Potency [19] | Potency [20] | Potency [21] | Potency [22] | Potency [23] | Potency [24] | Potency [25] | Potency [26] | Potency [27] | Potency [28] | Potency [29] | Potency [30] | Potency [31] | Potency [32] | Potency [33]
